Inconclusive results are not listed. A call without a number means that no potency is given here. Active and inactive are the calls of the source. Unless noted, calls follow the shape of the dose curve; as a rule, active = well fitted curve in the direction sought with a large enough effect in the repeat runs; inconclusive = weak or mixed curves; inactive = no such curve, though single readings can be large; an effect the other way counts as inactive or inconclusive.
Potency is read from the fitted curve at half-maximal effect.

Cytochrome P450 2C9 (Homo sapiens), sequence (P11712 whole entry, looked up): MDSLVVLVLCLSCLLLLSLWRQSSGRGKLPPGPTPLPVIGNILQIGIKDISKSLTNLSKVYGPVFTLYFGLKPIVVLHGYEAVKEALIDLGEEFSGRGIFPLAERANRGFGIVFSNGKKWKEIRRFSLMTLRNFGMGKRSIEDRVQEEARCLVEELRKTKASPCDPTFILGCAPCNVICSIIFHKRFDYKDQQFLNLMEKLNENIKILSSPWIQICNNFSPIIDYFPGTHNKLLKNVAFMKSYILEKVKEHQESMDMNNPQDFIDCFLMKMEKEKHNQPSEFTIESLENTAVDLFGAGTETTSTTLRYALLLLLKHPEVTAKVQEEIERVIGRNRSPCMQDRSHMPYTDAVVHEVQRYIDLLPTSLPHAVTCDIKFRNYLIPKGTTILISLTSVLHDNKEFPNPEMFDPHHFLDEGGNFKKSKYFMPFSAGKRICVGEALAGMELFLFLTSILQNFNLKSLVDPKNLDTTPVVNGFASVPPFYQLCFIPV

The first test addresses Cytochrome P450 2C9 (Homo sapiens) (UniProt P11712). Put plainly: Cytochrome P450 family 2 subfamily C member 9 (CYP2C9) small molecule antagonists: luciferase biochemical (cell-free) qHTS assay (AID 1645842). Also: nearly all actives have a fitted effect of over 55% in size. To be noted: P450-Glo CYP2C9 enzyme assay, luciferin luminescence; series mostly up to 57.4 µM. The method in brief: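 P450-Glo CYP2C9 system: proluciferin substrate with enzyme in mix containing 0.4% BSA, 10 min at room temperature, then NADPH regeneration solution added and incubated 1 h at 37C. Detection reagent stopped reaction; luminescence read after 20 min as RLU.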
A general note: qHTS replaces the single test concentration by a dilution series.
For the compound `O=C(Nc1ccc(Cl)cc1)Nc1ccc(Cl)c(C(F)(F)F)c1`, the Potency was 11 µM (active).
The same measure, in the same setting: in the case of `NC(=O)NC1N=C([O][Al])NC1=O` (centres undefined) it was “inactive”; in that of `COc1ccccc1OCC1CNC(=O)O1` (centres undefined), “inactive”; in that of `CNC[C@H](O)[C@@H](O)[C@H](O)[C@H](O)CO`, “inactive”.
Still for that read-out and setting: as for `CC(=O)N(CC(O)CO)c1c(I)c(C(=O)NCCO)c(I)c(C(=O)NCC(O)CO)c1I` (centres undefined), the entry is “inactive”; as for `NS(=O)(=O)c1cc2c(cc1Cl)CN(C1CCCCC1)C2=O`, “inactive”.
Same read-out and setting: as for `c1ccc(C(O[C@H]2CCCN(CCc3ccc4c(c3)OCO4)C2)c2ccccc2)cc1`, the figure is 24.5 µM (active); as for `O=C(Nc1ccc(Cl)cc1)Nc1ccc(Cl)c(Cl)c1`, 4.36 µM (active).
As to `C[C@H]1NCc2cc(-c3ccc4c(=O)c(C(=O)O)cn(C5CC5)c4c3OC(F)F)ccc21`, the Potency entry is “inactive”.
On the same count and under the same terms, as for `CN=C(N)NC(=O)Nc1c(C)cccc1C`, the entry is “inactive”.
Still for that read-out and setting: in the case of `CN1CC[C@H](c2c(O)cc(O)c3c(=O)cc(-c4ccccc4Cl)oc23)[C@H](O)C1` it was “inactive”; in that of `Cc1cc(=O)oc2cc(O[C@@H]3SC[C@@H](O)[C@H](O)[C@H]3O)ccc12`, “inactive”; in that of `CCCCCN(CCCOC)C(=O)C(CCC(=O)O)NC(=O)c1ccc(Cl)c(Cl)c1` (centres undefined), 19.5 µM (active).
On the same count and under the same terms, as for `COc1ccc(-n2nc(CCC(=O)N(C)O)cc2-c2ccc(Cl)cc2)cc1`, the figure is 2.75 µM (active); as for `CCCCCCCCCCCC[N+](C)(C)Cc1ccccc1`, 15.5 µM (active); as for `CCCCCCCCCCCCCCCCCCN(C)C`, “inactive”.
Consider `COC(=O)C1=C(C)NC(COC(N)=O)=C(C(=O)OC(C)C)C1c1cccc(Cl)c1Cl` (centres undefined), for which the Potency was 4.36 µM (active).
Still for that read-out and setting: in the case of `CC(C)=CCNc1ncnc2c1ncn2[C@@H]1O[C@H](CO)[C@@H](O)[C@H]1O` it was “inactive”; in that of `CCCCNc1ccc(C(=O)OCCN(CC)CC)cc1`, “inactive”; in that of `CC(=O)Nc1ccc(S(=O)(=O)Nc2cc(C)on2)cc1`, “inactive”.
Same read-out and setting: in the case of `Cc1cc(O)c2c(O)c3c(O)cccc3cc2c1` it was 3.09 µM (active); in that of `Cc1nc(N)nc(N)c1-c1ccc(Cl)c(Cl)c1`, “inactive”.
In the case of `O=C(Nc1ccc(S(=O)(=O)N2CCOCC2)cc1)c1cc(Cl)ccc1NS(=O)(=O)c1ccc(Cl)s1`, the Potency was 0.0436 µM (active).
Still for that read-out and setting: in the case of `CC1CCCCN1CCCOC(=O)c1ccc(OC2CCCCC2)cc1` (centres undefined) it was “inactive”; in that of `CC1(C)O[C@@H]2C[C@H]3[C@@H]4C[C@H](F)C5=CC(=O)C=C[C@]5(C)[C@@]4(F)[C@@H](O)C[C@]3(C)[C@]2(C(=O)CO)O1`, “inactive”.
Same read-out and setting: in the case of `CCC(CN)=C(c1ccccc1)c1ccccc1` it was 11.5 µM (active).
Same read-out and setting: in the case of `CC(NCCC(c1ccccc1)c1ccccc1)c1ccccc1` (centres undefined) it was 13.8 µM (active).
With `CCCCCOc1ccccc1/C(=C\SC)n1ccnc1`, the Potency is 3.89 µM (active).
Turning to `Nc1ncnc2c1ncn2Cc1c(F)cccc1Cl`, the Potency result is “inactive”.
Same read-out and setting: as for `CO[C@@H]1[C@@H](OC)[C@H](C)[C@@](O)(CC(=O)O)O[C@H]1[C@H](C)[C@H]1O[C@@]2(CC[C@@](C)([C@H]3CC[C@@](C)([C@@H]4O[C@@H]([C@H]5O[C@](C)(O)[C@H](C)C[C@@H]5C)C[C@@H]4OC4C[C@H](OC)[C@@H](OC)[C@H](C)O4)O3)O2)C[C@H](O)[C@H]1C` (some centres undefined), the entry is “inactive”; as for `CCOC(=O)NNc1ccc(N(CC)CC(C)O)nn1` (centres undefined), “inactive”.

System in a further test: not listed separately
In words: Primary qHTS for inhibitors of nuclear receptor binding SET domain protein 2 (NSD2) in an isogenic RCH-ACV NSD2 p.E1099K mutant (9B) (AID 1645876; active = well fitted curve in the direction sought with a large enough effect; an effect the other way counts as inactive or inconclusive; also: nearly all actives have a fitted effect of over 70% in size). To be noted: RCH-ACV (leukaemia line) NSD2 E1099K (9B) viability, CellTiter-Glo, 72 h; series mostly up to 44.9 µM.
On to `O=C(Nc1ccc(Cl)cc1)Nc1ccc(Cl)c(C(F)(F)F)c1`, for which the Potency was 4.22 µM (active).
Consider `NC(=O)NC1N=C([O][Al])NC1=O` (centres undefined), for which the Potency result was “inactive”.
The same measure, in the same setting: as for `COc1ccccc1OCC1CNC(=O)O1` (centres undefined), the entry is “inactive”; as for `CC(=O)N(CC(O)CO)c1c(I)c(C(=O)NCCO)c(I)c(C(=O)NCC(O)CO)c1I` (centres undefined), “inactive”; as for `NS(=O)(=O)c1cc2c(cc1Cl)CN(C1CCCCC1)C2=O`, “inactive”.
Take `O=C(Nc1ccc(Cl)cc1)Nc1ccc(Cl)c(Cl)c1`: the Potency is 6.68 µM (active).
`C[C@H]1NCc2cc(-c3ccc4c(=O)c(C(=O)O)cn(C5CC5)c4c3OC(F)F)ccc21`: the Potency entry was “inactive”.
Same read-out and setting: as for `CN=C(N)NC(=O)Nc1c(C)cccc1C`, the entry is “inactive”.
The same measure, in the same setting: in the case of `CN(C(=O)C(Cl)Cl)c1ccc(OC(=O)c2ccco2)cc1` it was “inactive”.
Same read-out and setting: as for `CN1CC[C@H](c2c(O)cc(O)c3c(=O)cc(-c4ccccc4Cl)oc23)[C@H](O)C1`, the figure is 0.0211 µM (active).
For the compound `Cc1cc(=O)oc2cc(O[C@@H]3SC[C@@H](O)[C@H](O)[C@H]3O)ccc12`, the Potency result was “inactive”.
Still for that read-out and setting: in the case of `CCCCCN(CCCOC)C(=O)C(CCC(=O)O)NC(=O)c1ccc(Cl)c(Cl)c1` (centres undefined) it was “inactive”; in that of `COc1ccc(-n2nc(CCC(=O)N(C)O)cc2-c2ccc(Cl)cc2)cc1`, 8.41 µM (active); in that of `CCCCCCCCCCCC[N+](C)(C)Cc1ccccc1`, 0.473 µM (active).
For the compound `CCCCCCCCCCCCCCCCCCN(C)C`, the Potency result is “inactive”.
On to `COC(=O)C1=C(C)NC(COC(N)=O)=C(C(=O)OC(C)C)C1c1cccc(Cl)c1Cl` (centres undefined), for which the Potency was 18.8 µM (active).
On the same count and under the same terms, as for `CC(C)=CCNc1ncnc2c1ncn2[C@@H]1O[C@H](CO)[C@@H](O)[C@H]1O`, the figure is 1.68 µM (active); as for `CCCCNc1ccc(C(=O)OCCN(CC)CC)cc1`, “inactive”; as for `CC(=O)Nc1ccc(S(=O)(=O)Nc2cc(C)on2)cc1`, “inactive”.
Still for that read-out and setting: in the case of `Cc1cc(O)c2c(O)c3c(O)cccc3cc2c1` it was “inactive”; in that of `Cc1nc(N)nc(N)c1-c1ccc(Cl)c(Cl)c1`, 0.266 µM (active).
On the same count and under the same terms, in the case of `C=CC[N+]1([C@H]2C[C@H]3[C@@H]4CC[C@H]5C[C@H](OC(C)=O)[C@@H](N6CCCCC6)C[C@]5(C)[C@H]4CC[C@]3(C)[C@H]2OC(=O)CC)CCCCC1` it was “inactive”; in that of `O=C(Nc1ccc(S(=O)(=O)N2CCOCC2)cc1)c1cc(Cl)ccc1NS(=O)(=O)c1ccc(Cl)s1`, “inactive”; in that of `CC(NCCC(c1ccccc1)c1ccccc1)c1ccccc1` (centres undefined), 18.8 µM (active).
As to `CCCCCOc1ccccc1/C(=C\SC)n1ccnc1`, the Potency was 13.3 µM (active).
On the same count and under the same terms, in the case of `Nc1ncnc2c1ncn2Cc1c(F)cccc1Cl` it was “inactive”; in that of `CO[C@@H]1[C@@H](OC)[C@H](C)[C@@](O)(CC(=O)O)O[C@H]1[C@H](C)[C@H]1O[C@@]2(CC[C@@](C)([C@H]3CC[C@@](C)([C@@H]4O[C@@H]([C@H]5O[C@](C)(O)[C@H](C)C[C@@H]5C)C[C@@H]4OC4C[C@H](OC)[C@@H](OC)[C@H](C)O4)O3)O2)C[C@H](O)[C@H]1C` (some centres undefined), 0.596 µM (active); in that of `CCOC(=O)NNc1ccc(N(CC)CC(C)O)nn1` (centres undefined), “inactive”.

The record behind these values is PubChem BioAssay (NCATS).
